In PubChem BioAssay (NCI):
Compounds without any hit were thinned out: in the full panel of roughly 83,000, 20% have a hit.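 Compound tested at a single concentration for 48 hours in 96-well plates; a percent growth value below 10 was scored as active.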 Unmarked numbers belong to inactive results. Active and inactive are the calls of the source.

Assays:
Experiment in all cases: NCI-60 one-dose screen, 48 h (100 = growth as untreated, 0 = no growth, -100 = all killed)
Settings in all cases: 10 µM unless noted
[1] = tested on: DU-145 prostate
[2] = tested on: K-562 leukemia
[3] = tested on: MALME-3M melanoma
[4] = tested on: MDA-MB-231 breast
[5] = tested on: RXF 393 renal
[6] = tested on: SF-268 CNS
[7] = tested on: SF-295 CNS
[8] = tested on: SF-539 CNS
[9] = tested on: UACC-257 melanoma

SMILES	growth [1]	growth [2]	growth [3]	growth [4]	growth [5]	growth [6]	growth [7]	growth [8]	growth [9]
COc1cc(OC)c(/C=C/S(=O)(=O)Cc2ccc(OC)c(NC(=O)CCC(=O)NO)c2)c(OC)c1	14.4%	12.6%	64.1%	26%	6.03% (active)	30.4%	8.21% (active)	-4.79% (active)	59.5%
O=C(/C=C/c1ccc(F)cc1)c1ccc(O)cc1	95.5%	58.7%	118%	100%	105%	101%	104%	93.7%	95.5%
C#Cc1nc(C(=O)NCCC(=O)Nc2ccc(NC(=O)c3ccc(/C=C/C(=O)c4nccn4C)cc3)cc2)cs1	21.1%	8.97% (active)	6.41% (active)	5.11% (active)	45.8%	33.4%	55.6%	-89.4% (active)	78.5%
Nc1ccccc1NC(=O)c1ccc(NC(=O)C/C=C/c2cccnc2)cn1	6.29% (active)	15.7%	15.6%	41.6%	-35.5% (active)	28.3%	21.8%	9.41% (active)	14.5%
CN(Cc1ccccc1)S(=O)(=O)/N=C1\NC(=O)NC1=C(Cl)Cl	25.7%	1.09% (active)	-19.9% (active)	-2.3% (active)	55.1%	56.1%	98.9%	0.38% (active)	68.2%
Nc1ccccc1NC(=O)c1ccc(NC(=O)C/C=C/c2cccnc2)cc1	14.1%	17.1%	18.1%	50.5%	-13.9% (active)	35.3%	34.9%	7.57% (active)	26.6%
O=C(Nc1cccc(C(F)(F)F)c1)c1cc(-c2ccc(F)cc2F)ccc1O	18.9%	11.1%	-10.2% (active)	3.11% (active)	-25.9% (active)	16.5%	-23.1% (active)	10.4%	-8.74% (active)
COC(=O)/C=C/c1c(C2(C)NC(=O)c3ccccc3N2)c(=O)oc2ccc(Cl)cc12 (stereo unspecified)	102%	105%	88.3%	89.2%	69.5%	92.9%	95.3%	95.8%	98%
CCN(CC)c1cn(-c2ccc(S(N)(=O)=O)cc2)nn1	105%	91.6%	103%	102%	114%	101%	101%	99.6%	99.7%
O=C1Nc2ccccc2/C1=C/c1ccc(CO)n1-c1ccc(Cl)cc1	81.4%	19.3%	27.6%	58.1%	57.1%	74.2%	33.8%	44.5%	83.4%
O=S(=O)(NCCCNc1nccc(-n2cnc3ccccc32)n1)c1ccc(C(F)(F)F)cc1	94.5%	67.6%	98.4%	83.1%	105%	86.8%	81.2%	87.9%	97.8%
CCCCc1nc(/C=N/Nc2nc(Nc3ccccc3)nc(Nc3ccc(S(N)(=O)=O)cc3)n2)c(Cl)[nH]1	84.6%	38%	99.7%	67%	117%	65.9%	102%	81.2%	108%
Oc1ccc(CSc2nnc(-c3ccc(Cl)cc3)n2-c2ccccc2)c2cccnc12	38.8%	22.1%	29.6%	58.5%	56.3%	30.7%	4.65% (active)	22%	29.3%
CNC(=O)c1cc(-c2ccc(NS(=O)(=O)c3ccc(C)cc3)cc2)nc2cccnc12	113%	101%	101%	95%	133%	107%	108%	102%	105%
COc1cc(-c2nc(-c3ccccc3)[nH]c2-c2ccnc(NCCCNS(=O)(=O)c3cccc(F)c3)n2)ccc1Cl	54.3%	23.4%	64.3%	64.8%	36.1%	59.4%	25%	69.5%	58.7%
O=[N+]([O-])c1cc(/C=N/Nc2nc(N/N=C/c3ccc(Cl)c([N+](=O)[O-])c3)nc(N3CCCCC3)n2)ccc1Cl	29.6%	31.7%	101%	48.3%	99.9%	64.9%	93.2%	36.3%	51.1%
CNC(=O)c1cc(N2CCc3cc(NC(=O)Nc4ccc(Cl)c(C(F)(F)F)c4)ccc32)ccn1	63.6%	33.7%	64.5%	67.2%	-8.94% (active)	70.1%	26.5%	48.8%	72.7%
C[C@H](CCC(=O)NCc1ccc(C(=O)Nc2ccccc2N)cc1)[C@H]1CC[C@H]2[C@@H]3[C@@H](O)C[C@@H]4C[C@H](O)CC[C@]4(C)[C@H]3CC[C@]12C	84.1%	30.6%	45%	49.2%	55.3%	52.6%	69.1%	55.6%	63.7%
NC(=O)c1c(NC(=O)c2ccccc2C(F)(F)F)sc2c1CCC(=O)C2	81.2%	11.7%	15%	16.2%	41.7%	24.6%	73%	5.83% (active)	10.6%
COc1cc(OC)c(/C=C/S(=O)(=O)Cc2ccc(OC)c(NCC(=O)NO)c2)c(OC)c1	13.8%	11.6%	61.8%	25.4%	-0.671% (active)	31.9%	6.88% (active)	-5.59% (active)	62.4%
O=C(CCC(=O)N1CCOCC1)OCCCCCCSc1ccc([N+](=O)[O-])c2nonc12	-91.9% (active)	6.53% (active)	-81.2% (active)	-39.8% (active)	-62% (active)	-9.47% (active)	-12.5% (active)	-88.4% (active)	-25.7% (active)
Cc1ccc(NC(=O)c2ccc(CN3CCOCC3)c(C(F)(F)F)c2)cc1Oc1ccc(-c2[nH]nc3ncnc(N)c23)cc1	76.9%	20%	27.4%	54.3%	40.5%	81.6%	63.2%	49.3%	48.7%
Cn1ccnc1C(=O)/C=C/C=C/c1ccc(C(=O)Nc2ccc(F)cc2)cc1	18.8%	12.6%	19.9%	12.3%	-25.1% (active)	22%	59%	-25.4% (active)	46.8%
COc1ccc(N2CCN(C3=C(Cl)C(=O)C(C)=C(C)C3=O)CC2)cc1	108%	83.1%	110%	88.2%	153%	105%	108%	105%	102%
Clc1cccc(/C=N/Nc2nc(N/N=C/c3cccc(Cl)c3Cl)nc(N3CCCCC3)n2)c1Cl	73.4%	78.1%	92.5%	84.2%	112%	86.4%	92.7%	84.3%	100%
O=S(=O)(Oc1ccc(-c2nnc(Nc3ccccc3)s2)cc1)C(F)(F)C(F)(F)C(F)(F)C(F)(F)C(F)(F)C(F)(F)F	107%	94.4%	108%	86.9%	102%	100%	105%	97.7%	96.8%
O=C(Cn1cc(-c2ccccc2)nn1)Nc1nc(-c2ccc(Cl)cc2)cs1	108%	98%	90.4%	104%	135%	113%	77.7%	108%	98.9%
N#Cc1c(NC(=O)c2cccc(C(F)(F)F)c2F)sc2c1CCC(=O)C2	24.6%	1.31% (active)	-21.6% (active)	-48% (active)	-67.1% (active)	11.2%	-19.4% (active)	-41.8% (active)	-36.3% (active)
Cc1ccc(-n2cc(/C=N/NC(=O)c3ccncc3)c(-c3ccc(S(C)(=O)=O)cc3)n2)cc1	97.3%	32.3%	68.7%	79.5%	103%	100%	102%	91.8%	96.5%
